Test systems include NCI-H23 lung; NCI-H226 lung; NCI-H322M lung; HOP-62 NSCLC; NCI-H460 lung; HOP-92 NSCLC; NCI-H522 lung; A549/ATCC NSCLC; 786-0 renal; COLO 205 colon; DU-145 prostate; K-562 leukemia; MALME-3M melanoma; MDA-MB-231 breast; RXF 393 renal; SF-268 CNS; SF-295 CNS; SF-539 CNS; UACC-257 melanoma; M14 melanoma.
Experiment in all cases: NCI-60 one-dose screen, 48 h (100 = growth as untreated, 0 = no growth, -100 = all killed)
What all share (details): 10 µM unless noted

The panel holds about 83,000 compounds, 20% with a hit somewhere; the sample as a whole holds those more often.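 Method: cells in 96-well plates; compound added at one concentration; 48 h incubation; percent growth measured; values under 10 scored active.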 Values without a mark were called inactive. Activity calls are given as the source filed them.

With `Cc1cnc(NC(=O)Nc2cc(Br)c(C)cc2OC[C@@H]2CNCCO2)cn1`, the growth in the experiment with NCI-H23 lung is 15%; with NCI-H226 lung, 51.2%; in the experiment with NCI-H322M lung it was 34.3%; in the experiment on HOP-62 NSCLC, 12.5%; in the experiment with NCI-H460 lung, 4.27% (active); in the experiment with HOP-92 NSCLC, 35%. For the same molecule, the growth in the experiment on NCI-H522 lung was -16.4% (active); in the experiment on A549/ATCC NSCLC, 17.5%; in the experiment with 786-0 renal it was 2.83% (active); in the experiment on COLO 205 colon, 3.34% (active); in the experiment with DU-145 prostate, 24%; in the experiment with K-562 leukemia it was -42.2% (active). Moreover, the growth was -48.1% (active) in the experiment on MALME-3M melanoma; 22.2% in the experiment on MDA-MB-231 breast; -14.8% (active) with RXF 393 renal; 33.6% in the experiment with SF-268 CNS; 4.01% (active) with SF-295 CNS; -75.8% (active) in the experiment with SF-539 CNS. Moreover, the growth is -76.8% (active) in the experiment on UACC-257 melanoma and -84.5% (active) with M14 melanoma.

As for `Cn1cnc(-c2cc3nccc(Oc4ccc(NC(=S)NC(=O)Cc5ccccc5)cc4F)c3s2)c1`, the growth in the experiment with NCI-H23 lung is 72.5%; with NCI-H226 lung, 54.5%; with NCI-H322M lung it was 108%; in the experiment with HOP-62 NSCLC it was 78.9%; in the experiment with NCI-H460 lung, 93.5%; in the experiment with HOP-92 NSCLC, 50.2%. Moreover, the growth was 41.5% in the experiment with NCI-H522 lung; 53.9% in the experiment with A549/ATCC NSCLC; 98.1% in the experiment on 786-0 renal; 89% in the experiment on COLO 205 colon; 104% in the experiment on DU-145 prostate; 6.69% (active) in the experiment with K-562 leukemia. Moreover, the growth in the experiment on MALME-3M melanoma was 86.3%; with MDA-MB-231 breast it was 81.2%; in the experiment with RXF 393 renal, 87.1%; in the experiment with SF-268 CNS, 84.3%; in the experiment with SF-295 CNS it was 52.5%; in the experiment with SF-539 CNS, 58.7%. In addition, the growth in the experiment with UACC-257 melanoma was 60.5%; in the experiment on M14 melanoma, 96.5%.

For `CNC(=O)c1cc(Oc2cccc3nc(Nc4ccc(Cl)c(F)c4)ccc23)ccn1`, the growth was 62.4% with NCI-H23 lung; 43.4% with NCI-H226 lung; 78.8% in the experiment with NCI-H322M lung; 34.8% in the experiment on HOP-62 NSCLC; 60.6% with NCI-H460 lung; 9.48% (active) with HOP-92 NSCLC. The growth with NCI-H522 lung was 52.7%; in the experiment on A549/ATCC NSCLC, 61.3%; with 786-0 renal, 41.7%; in the experiment with COLO 205 colon, 84.3%; in the experiment with DU-145 prostate, 71.3%; in the experiment with K-562 leukemia it was 83.8%. The growth with MALME-3M melanoma was 1.36% (active); in the experiment with MDA-MB-231 breast, 73.5%; in the experiment on RXF 393 renal, 8.19% (active); in the experiment with SF-268 CNS it was 55.4%; in the experiment with SF-295 CNS it was 51.5%; with SF-539 CNS, 41.1%. Moreover, the growth in the experiment on UACC-257 melanoma is 74.5%; in the experiment on M14 melanoma, 80.2%.

In the case of `CS(=O)(=O)CCNCc1ccc(-c2ccc3ncnc(Nc4ccc(OCc5cccc(F)c5)c(Cl)c4)c3c2)o1`, the growth in the experiment with NCI-H23 lung was 25.9%; in the experiment on NCI-H226 lung, 54.7%; with NCI-H322M lung it was 13.8%; in the experiment with HOP-62 NSCLC, 19.2%; with NCI-H460 lung, -58% (active); in the experiment on HOP-92 NSCLC, -1.7% (active). For the same molecule, the growth with NCI-H522 lung was -44.5% (active); with A549/ATCC NSCLC, -39.4% (active); in the experiment on 786-0 renal, -63.7% (active); in the experiment on COLO 205 colon, -27.2% (active); in the experiment with DU-145 prostate, 12%; with K-562 leukemia, -22.7% (active). The growth with MALME-3M melanoma is -80.3% (active); with MDA-MB-231 breast it was -62.8% (active); in the experiment on RXF 393 renal, -73.9% (active); in the experiment with SF-268 CNS, 8.76% (active); in the experiment on SF-295 CNS, -7.05% (active); with SF-539 CNS, -91% (active). Moreover, the figures for the growth in the experiment on UACC-257 melanoma and in the experiment on M14 melanoma were -94.1% (active) and -64.5% (active), respectively.

Take `Cc1cc(Nc2ncnc3ccc(NC4=NC(C)(C)CO4)cc23)ccc1Oc1ccn2ncnc2c1`: the growth in the experiment with NCI-H23 lung is 35.6%; in the experiment on NCI-H226 lung, 47%; with NCI-H322M lung, 5.34% (active); in the experiment with HOP-62 NSCLC, 22.3%; in the experiment with NCI-H460 lung it was 26.9%; in the experiment with HOP-92 NSCLC, 9.05% (active). The growth in the experiment on NCI-H522 lung is 6.43% (active); in the experiment with A549/ATCC NSCLC, 20.7%; in the experiment on 786-0 renal it was 29.7%; in the experiment with COLO 205 colon it was -60.7% (active); with DU-145 prostate, 35.2%; in the experiment with K-562 leukemia it was 10%. Further, the growth was -8.78% (active) in the experiment with MALME-3M melanoma; -4.62% (active) in the experiment with MDA-MB-231 breast; 0.527% (active) with RXF 393 renal; 41.8% in the experiment on SF-268 CNS; 52.7% with SF-295 CNS; 30.4% in the experiment on SF-539 CNS. The growth was 4.04% (active) with UACC-257 melanoma and 8.95% (active) in the experiment on M14 melanoma.

For `CC#CC(=O)N1CCC[C@H]1c1nc(-c2ccc(C(=O)Nc3ccccn3)cc2)c2c(N)nccn12`, the growth is 96.4% in the experiment with NCI-H23 lung; 80.2% in the experiment on NCI-H226 lung; 76.6% in the experiment with NCI-H322M lung; 68.9% with HOP-62 NSCLC; 90.4% in the experiment with NCI-H460 lung; 76.9% in the experiment on HOP-92 NSCLC. Also, the growth was 37.1% in the experiment with NCI-H522 lung; 48.6% in the experiment on A549/ATCC NSCLC; 92.3% in the experiment with 786-0 renal; 81.6% with COLO 205 colon; 89.1% in the experiment with DU-145 prostate; 77.2% with K-562 leukemia. Besides, the growth with MALME-3M melanoma is 99%; in the experiment on MDA-MB-231 breast, 90.3%; in the experiment with RXF 393 renal it was 93.3%; in the experiment on SF-268 CNS it was 79.5%; in the experiment on SF-295 CNS, 89.9%; in the experiment on SF-539 CNS, 95.4%. The results for the growth in the experiment with UACC-257 melanoma and in the experiment with M14 melanoma were 57.7% and 83.1%, respectively.

For the molecule `C=CC(=O)Nc1cccc(Oc2nc(Nc3ccc(N4CCN(C)CC4)cc3)nc3ccsc23)c1`, the growth is 32.2% with NCI-H23 lung; -2.55% (active) with NCI-H226 lung; 4.69% (active) in the experiment on NCI-H322M lung; -62% (active) with HOP-62 NSCLC; -59.8% (active) in the experiment on NCI-H460 lung; -70.8% (active) with HOP-92 NSCLC. Besides, the growth in the experiment on NCI-H522 lung was -77.1% (active); in the experiment with A549/ATCC NSCLC it was -74.1% (active); in the experiment on 786-0 renal it was -84% (active); in the experiment with COLO 205 colon it was -83.3% (active); in the experiment on DU-145 prostate, -48.4% (active); in the experiment with K-562 leukemia, -25.6% (active). The growth in the experiment on MALME-3M melanoma is -84.2% (active); with MDA-MB-231 breast, -58% (active); with RXF 393 renal, -83.9% (active); in the experiment with SF-268 CNS, 3.11% (active); in the experiment on SF-295 CNS, 23.9%; with SF-539 CNS, -92.9% (active). Besides, the growth in the experiment with UACC-257 melanoma is -80.8% (active); in the experiment on M14 melanoma it was -81% (active).

These data come from PubChem BioAssay (NCI).
